# Reference: publication PMC5540273 (PLoS ONE, 2017)
# Test system: T1, AMPK-alpha1
# T1 construct: gene PRKAA1
# Conditions: concentration: 1 μM, replicates: in singlicate; n = 1
# 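Note: KINOMEscan kinase panel screen.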
row,Compound,%Inh [%]
1,COc1ccc(NC(=O)c2ccoc2)cc1-c1ccc(C(=O)NCC2CC2)cc1 [GW810437],19
2,CC(=O)Nc1cn2nc(Oc3cccc(NC(=O)c4cccc(C(F)(F)F)c4)c3)ccc2n1,0
3,Cc1ccc(C)c(NC(=O)Nc2ccc(C)c(-c3ccc(C(=O)Nc4ccncc4)cc3)c2)c1 [GSK1398473],15
4,CN(C)c1ncnc2nc[nH]c12 [SKF-31736],0
5,Cc1ccc(O)cc1Nc1ccnc2cc(-c3ccc(CN4CCCCC4)o3)ccc12 [GW557777],0
6,Cl.Cl.NCC(NC(=O)c1cc(-c2cccnc2)c(-c2ccnc3[nH]ccc23)s1)c1ccccc1 (stereo not shown) [GSK1323434],0
7,CC(C)NCC(Cc1ccccc1)NC(=O)c1cc(Br)c(-c2ccnc3[nH]ccc23)s1.Cl.Cl (stereo not shown) [GSK1383281],57
8,COc1cccc(NC(=O)NCCNc2ccnc(Nc3ccc(F)cc3)n2)c1 [GSK1379879],0
9,Cc1cc(-c2ccnc(Nc3cccc(C#N)c3)n2)cc(C)c1O [GSK1440913],17
10,Cc1ccc(O)cc1Nc1ccnc2ccc(C(C)(C)C)cc12 [GW856805],8
11,O=C(Nc1n[nH]c2nc(-c3ccccc3)ccc12)C1CC1 [SB-708999],17
12,Cl.Cl.NC(CNC(=O)c1cc(Br)c(-c2ccnc3[nH]ccc23)s1)c1ccccc1 (stereo not shown) [GSK1322949],73
13,Cn1cc(-c2cnc(N)c3c(-c4ccc5c(c4)CCN5C(=O)Cc4ccccc4)csc23)cn1 [GSK2593074],17
